Test results published in PubChem BioAssay.
Records with an inconclusive call do not appear. Active and inactive are the calls of the source. Unless noted, cut-off not given; nearly all actives show AC50 up to about 26 µM.

Assays:
[1] = viability loss in pontine glioma line – cell-based, SU-DIPG-XVII, MIPE5.0, CellTiter-Glo, qHTS, dose response (AID 1347060); settings: CellTiter-Glo ATP luminescence;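 on AC50: cells exposed to compound for 48 hours before viability readout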
[2] = viability loss in pontine glioma line – cell-based, SU-DIPG-XIII, MIPE5.0, CellTiter-Glo, qHTS, dose response (AID 1347064; cut-off not given, nearly all actives have AC50 up to about 23 µM;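 on AC50: cells exposed to compound for 48 hours before the viability read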); settings: CellTiter-Glo ATP luminescence
[3] = viability loss in pontine glioma line – cell-based, SU-DIPG-XXV, MIPE5.0, CellTiter-Glo, qHTS, dose response (AID 1347065); settings: CellTiter-Glo ATP luminescence;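 further: cells exposed to compound for 48 hours before ATP readout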
[4] = JHH-DIPG-1 glioma cell viability, MIPE5.0 library, CellTiter-Glo luminescence, qHTS (AID 1347067); settings: JHH-DIPG-1 glioma viability, CellTiter-Glo ATP luminescence;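 further: cells exposed to compound for 48 hours before readout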
[5] = growth inhibition of DIPG cells – cell-based, MIPE5.0 library, qHTS (AID 1347068; cut-off not given, nearly all actives have IC50 up to about 30 µM;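 on IC50: cells exposed to compound for 48 hours before viability readout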); settings: SU-DIPG-XXV viability
[6] = growth inhibition, single agent or in combination, cell-based, chromothripsis tumors, cisplatin or BGB combos (AID 1671449; in the data active means inhibition above about 80%;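 further: cells exposed for 96 hours; 0% = vehicle DMSO and 100% = killing by high DMSO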); settings: LFS_MB_P medulloblastoma cells
[7] = growth inhibition, single agent and combos, cell-based, chromothripsis tumors, cisplatin or BGB combos (AID 1671450; in the data active means inhibition above about 80%;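 further: cells exposed to compound for four days; 0% = vehicle DMSO and 100% = cell killing by high DMSO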); settings: HDN33 neuroblastoma cells, stronger effect = higher value
[8] = growth inhibition, single agents and combos, ICB984, cell-based, cisplatin or BGB combos, synergistic combos for chromothripsis tumors (AID 1671451; call rule not given here;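 further: cells exposed for 96 hours before readout; 0% = vehicle DMSO and 100% = killing by high DMSO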); settings: ICB984 medulloblastoma cells, drug combinations, stronger effect = higher value
[9] = growth inhibition, single agents and combos, LFS_MB_1R, cell-based, cisplatin or BGB combos, synergistic combos for chromothripsis tumors (AID 1671452; in the data active means inhibition above about 80%;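 further: cells exposed for 96 hours before readout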); settings: LFS_MB_1R medulloblastoma cells, stronger effect = higher value
[10] = growth inhibition, single agents and combos, HTB85, cell-based, BGB or cisplatin IC20 combos, synergistic combos for chromothripsis tumors (AID 1671453; in the data active means inhibition above about 80%;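 further: cells exposed for 96 hours before readout; 0% = vehicle DMSO and 100% = high DMSO killing control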); settings: HTB85 osteosarcoma cells, drug combinations, stronger effect = higher value
[11] = growth inhibition, single agents and combos, CRL2098, cell-based, BGB or cisplatin IC20 combos, synergistic combos for chromothripsis tumors (AID 1671454; in the data active means inhibition above about 80%;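 further: cells exposed for 96 h before readout; 0% = vehicle DMSO and 100% = killing by high DMSO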); settings: CRL2098 osteosarcoma cells, drug combinations, stronger effect = higher value
[12] = growth inhibition, single agents and combos, HD-MB03, cell-based, BGB or cisplatin IC20 combos, synergistic combos for chromothripsis tumors (AID 1671455; in the data active means inhibition above about 83%;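 further: 0% = vehicle DMSO and 100% = high DMSO as cytotoxic control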); settings: HD-MB03 medulloblastoma cells, stronger effect = higher value
[13] = growth inhibition, single agents and combos, UWB1.289, cell-based, BGB or cisplatin combos, synergistic combos for chromothripsis tumors (AID 1671456; in the data active means inhibition above about 80%;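 further: cells exposed to compound for four days; 0% = vehicle DMSO and 100% = killing by high DMSO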); settings: UWB1.289 ovarian carcinoma cells, stronger effect = higher value
[14] = growth inhibition, single agents and combos, LFS_MB_2R, cell-based, cisplatin combos, synergistic combos for chromothripsis tumors (AID 1671457; in the data active means inhibition above about 80%;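 further: cells exposed to compound for four days before readout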); settings: LFS_MB_2R medulloblastoma cells, stronger effect = higher value
[15] = growth inhibition, MDA-MB-436, cell-based, BGB or cisplatin combos, synergistic combos for chromothripsis tumors (AID 1671458; call rule not given here;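 further: cells exposed for 96 hours; 0% = vehicle DMSO and 100% = killing by high DMSO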); settings: MDA-MB-436 breast carcinoma growth inhibition, drug combinations, stronger effect = higher value
[16] = UWB1.289_BRCA1 ovarian cancer growth, cell-based, BGB or cisplatin combinations (AID 1671459; in the data active means inhibition above about 80%); settings: UWB1.289 BRCA1 ovarian carcinoma, drug combinations, stronger effect = higher value
[17] = drug combination toxicity in non-malignant astrocytes – cell-based, BGB or cisplatin IC20 combos, cytotoxicity control for chromothriptic childhood tumor combination screen (AID 1671460; in the data active means inhibition above about 80%;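 further: cells exposed to compounds for 96 hours before viability readout; 0% = vehicle and 100% = killing control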); settings: Human astrocytes, viability inhibition, drug combinations, at 0.5 µM, stronger effect = higher value
[18] = BT084 cell growth, single and combined drugs, ICGC_MB145, cisplatin and BGB IC40 combos (AID 1671461; in the data active means inhibition above about 80%;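 further: cells exposed to drugs for 96 hours; 0% = vehicle DMSO and 100% = high DMSO full killing control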); settings: BT084 medulloblastoma cells, drug combinations, stronger effect = higher value
[19] = RCMB18 cell growth, single agent and combined, cisplatin and BGB IC40 combos (AID 1671462; in the data active means inhibition above about 80%;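 further: cells exposed to compound for four days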); settings: RCMB18 medulloblastoma cells, stronger effect = higher value
[20] = CRL1545 cell growth, single agent and combined, cisplatin and BGB IC20 combos (AID 1671464; in the data active means inhibition above about 80%;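 further: cells exposed to compound for 96 hours before readout; 0% = vehicle DMSO and 100% = high DMSO killing control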); settings: CRL1545 osteosarcoma cells, stronger effect = higher value
[21] = viability loss in pontine glioma line – cell-based, JHH-DIPG-1, MIPE4.0, CellTiter-Glo, qHTS, dose response (AID 1347062; cut-off not given, nearly all actives have AC50 up to about 27 µM;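 on AC50: cells exposed to compound for two days before readout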); settings: JHH-DIPG-1 viability, CellTiter-Glo ATP luminescence
[22] = viability loss in pontine glioma line – cell-based, SU-DIPG-IV, MIPE4.0, CellTiter-Glo, qHTS, dose response (AID 1347063; cut-off not given, nearly all actives have AC50 up to about 30 µM;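 further: compound exposure lasted 48 hours before the viability readout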); settings: CellTiter-Glo ATP luminescence
[23] = growth inhibition of DIPG cells – cell-based, MIPE4.0 library, CellTiter-Glo luminescence, qHTS (AID 1347066; cut-off not given, nearly all actives have AC50 up to about 30 µM;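 further: cells exposed to compound for 48 hours before readout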); settings: SU-DIPG-VI viability, CellTiter-Glo ATP luminescence
[24] = viability loss with induced miR-34 in A549 – imaging, A549 dox-inducible miR-34, nuclei and caspase counts, primary screen (AID 1347080;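 active means compounds whose cell count with miR-34 switched on is under 0.7 times the count with it off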); settings: A549 miR-34 inducible, Hoechst nuclei count, 48 h
[25] = compounds altering HSF1 focus formation in cells – imaging, Selleck Cancer Library (AID 1347162; in the data active means plate-normalised HSF1 focus index below about 0.46); settings: human cells, HSF1 nuclear foci imaging, at 10 µM; SSMD: measured here: HSF1 foci SSMD mean; cell count: measured here: cell number; plate-normalised HSF1 focus index: stronger effect = lower value
[26] = measured here: combination with BGB IC40, at 0.05 µM
[27] = measured here: with BGB IC20 combination, at 0.5 µM
[28] = measured here: with cisplatin IC20 combination, at 0.5 µM
[29] = measured here: combination with cisplatin, at 0.5 µM
[30] = measured here: combination with cisplatin, at 5 µM

## Cn1c(COP(=O)(NCCBr)NCCBr)cnc1[N+](=O)[O-]
[1]
  AC50: 20.9 µM (active)
[2]
  outcome: inactive
[3]
  outcome: inactive
[4]
  outcome: inactive
[5]
  outcome: inactive
[6]; at 0.5 µM, stronger effect = higher value
  inhibition: 16.6% (inactive)
[6]; measured here: combination with BGB IC20, at 0.005 µM
  inhibition: -38.7%
[6]; measured here: combination with BGB IC40, at 0.005 µM
  inhibition: -32.5%
[6]; [26]
  inhibition: -39.8%
[6]; measured here: combination with cisplatin, at 0.5 µM, stronger effect = higher value
  inhibition: 62.9%
[6]; measured here: combination with cisplatin, at 5 µM, stronger effect = higher value
  inhibition: -58.8%
[7]; BGB combo, at 5 µM
  inhibition: 19.8%
[7]; at 0.5 µM
  inhibition: -18.8% (inactive)
[7]; cisplatin combo, at 5 µM
  inhibition: 19.2%
[7]; [27]
  inhibition: -21.2%
[7]; [28]
  inhibition: -10.2%
[7]; single agent, at 5 µM
  inhibition: 80.3%
[8]; BGB IC20 combo, at 0.005 µM
  inhibition: -13.2%
[8]; BGB IC40 combo, at 0.005 µM
  inhibition: -25.1%
[8]; BGB IC40 combo, at 0.05 µM
  inhibition: -34.6%
[8]; at 0.5 µM
  inhibition: -26% (inactive)
[8]; cisplatin combo, at 0.05 µM
  inhibition: -39.4%
[8]; cisplatin combo, at 0.5 µM
  inhibition: -24.4%
[8]; cisplatin combo, at 5 µM
  inhibition: -33.7%
[8]; measured here: 5 uM single agent, at 5 µM
  inhibition: -29.2%
[9]; at 0.5 µM
  inhibition: -28.2% (inactive)
[9]; [26]
  inhibition: -23.6%
[9]; [29]
  inhibition: -60.8%
[9]; [30]
  inhibition: 3.76%
[10]; at 0.5 µM
  inhibition: -13.1% (inactive)
[10]; measured here: with BGB IC20, at 0.5 µM
  inhibition: -24.6%
[10]; measured here: with BGB IC20, at 5 µM
  inhibition: 10.3%
[10]; measured here: with cisplatin IC20, at 0.5 µM
  inhibition: -0.449%
[10]; measured here: with cisplatin IC20, at 5 µM
  inhibition: 2.49%
[10]; single agent, at 5 µM
  inhibition: 1.71%
[11]; at 0.5 µM
  inhibition: -67.6% (inactive)
[11]; measured here: combination with BGB at IC20, at 0.5 µM
  inhibition: -30.9%
[11]; measured here: combination with cisplatin at IC20, at 0.5 µM
  inhibition: -117%
[12]; at 0.5 µM
  inhibition: -3.14% (inactive)
[12]; measured here: combo with BGB at IC20, at 0.5 µM
  inhibition: -10.4%
[12]; measured here: combo with cisplatin at IC20, at 0.5 µM
  inhibition: 4.61%
[13]; at 0.5 µM
  inhibition: 3.29% (inactive)
[13]; measured here: inhibition with BGB combination, at 0.05 µM
  inhibition: -25.1%
[13]; measured here: inhibition with cisplatin combination, at 0.05 µM
  inhibition: -14.8%
[14]; at 0.5 µM
  inhibition: -29.8% (inactive)
[14]; [29]
  inhibition: -33.9%
[14]; [30]
  inhibition: -23.3%
[15]; at 0.5 µM
  inhibition: -13.5% (inactive)
[15]; measured here: BGB combination, at 0.5 µM
  inhibition: -12%
[15]; measured here: BGB combination, at 5 µM
  inhibition: 10.1%
[15]; measured here: cisplatin combination, at 0.5 µM
  inhibition: -29.2%
[15]; measured here: cisplatin combination, at 5 µM
  inhibition: 7.72%
[16]; BGB combination, concentration series, at 5 µM
  inhibition: -3.84%
[16]; at 0.5 µM
  inhibition: -16% (inactive)
[16]; cisplatin combination, concentration series, at 5 µM
  inhibition: -17.2%
[17]
  inhibition: -2.6% (inactive)
[17]; measured here: combo with BGB IC20
  inhibition: -17%
[17]; measured here: combo with cisplatin IC20
  inhibition: 9.13%
[18]; at 0.5 µM
  inhibition: -25.1% (inactive)
[18]; cisplatin combination, at 0.5 µM
  inhibition: -38.4%
[18]; cisplatin combination, at 5 µM
  inhibition: -11.7%
[18]; measured here: BGB IC40 combination 0.05 uM, at 0.05 µM
  inhibition: 14.8%
[18]; single agent, at 5 µM
  inhibition: -36.3%
[19]; at 0.5 µM
  inhibition: -3.65% (inactive)
[19]; cisplatin combo, at 5 µM
  inhibition: 1.65%
[19]; measured here: BGB IC40 combination, at 0.05 µM
  inhibition: -12.5%
[19]; [29]
  inhibition: 13.3%
[19]; single agent, at 5 µM
  inhibition: -38.1%
[20]; at 0.5 µM
  inhibition: -36.2% (inactive)
[20]; [27]
  inhibition: -10%
[20]; [28]
  inhibition: -51.7%
[20]; single agent, at 0.05 µM
  inhibition: -14%
[20]; single agent, at 5 µM
  inhibition: 52.6%

## C=C(C)[C@@H]1CCC(C)=C[C@H]1c1c(O)cc(CCCCC)cc1O
[1]
  AC50: 26.3 µM (active)
[2]
  AC50: 23.5 µM (active)
[4]
  AC50: 23.5 µM (active)

## C[C@@H]1CC[C@@]2(OC1)O[C@H]1C[C@H]3[C@@H]4CC=C5C[C@@H](O[C@@H]6O[C@H](CO)[C@@H](O[C@@H]7O[C@@H](C)[C@H](O)[C@@H](O)[C@H]7O)[C@H](O)[C@H]6O[C@@H]6O[C@@H](C)[C@H](O)[C@@H](O)[C@H]6O)CC[C@]5(C)[C@H]4CC[C@]3(C)[C@H]1[C@@H]2C
[1]
  AC50: 0.661 µM (active)
[21]
  AC50: 2.35 µM (active)
[22]
  AC50: 0.833 µM (active)
[2]
  AC50: 0.148 µM (active)
[3]
  AC50: 0.468 µM (active)
[23]
  AC50: 5.26 µM (active)
[4]
  AC50: 0.742 µM (active)
[5]
  IC50: 3.72 µM (active)

## O=C(O)CNC(=O)C1C(=O)N(C2CCCCC2)C(=O)N(C2CCCCC2)C1=O
[1]
  AC50: 20.9 µM (active)
[2]
  outcome: inactive
[3]
  outcome: inactive
[5]
  outcome: inactive

## CC1=C2C[C@H]3[C@@H](CC=C4C[C@@H](O)CC[C@@]43C)[C@@H]2CC[C@]12O[C@@H]1C[C@H](C)CN[C@H]1[C@H]2C
[1]
  outcome: inactive
[21]
  outcome: inactive
[22]
  outcome: inactive
[2]
  outcome: inactive
[3]
  outcome: inactive
[23]
  outcome: inactive
[4]
  outcome: inactive
[5]
  outcome: inactive
[24]; stronger effect = lower value
  fold change: 0.912 (inactive)
[24]; measured here: relative caspase fold change +Dox/-Dox
  fold change: 0.801
[24]; measured here: total cells with miR-34 induction, stronger effect = lower value
  cell count: 4470
[24]; measured here: total cells without miR-34 induction
  cell count: 4900
[25]
  SSMD: 2.32
  cell count: 7300
  plate-normalised HSF1 focus index: 1.08 (inactive)

## C[C@H]1[C@H](O)[C@@H](C)/C=C/C=C/CC/C=C/C=C/C=C/C=C/[C@H](O[C@@H]2O[C@H](C)[C@@H](O)[C@H](N)[C@@H]2O)C[C@@H]2O[C@](O)(C[C@@H](O)[C@H](O)CC[C@@H](O)C[C@@H](O)C[C@@H](O)CC(=O)O[C@H]1C)C[C@H](O)[C@H]2C(=O)O
[1]
  outcome: inactive
[2]
  outcome: inactive
[3]
  outcome: inactive
[4]
  outcome: inactive
[5]
  outcome: inactive
